Data on twelve compounds can be found in PubChem BioAssay.

Activity calls are given as the source filed them. Unless noted, the rule behind the calls is not given here.

A short description of assay [1]: resazurin metabolic signal in HepG2 cells – cell-based, resazurin fluorescence, 24 h, PK04 Diversity Set, profiling panel (AID 1172). Note: test concentration not given here. The note with it: HepG2 viability, higher = more signal. (In general: The colour change of resazurin is a common sign of viable cells or microbes.)
Assay [2] in a line: budding yeast growth changes without added modifier – OD600, strain BY4716, 24 h, basal condition, primary screen (AID 1173). The note with it: S. cerevisiae BY4716 growth, OD600, 24 h; higher = more signal, called active from +8 up or from −8 down.
Assay [3] can be described thus: viability profiling in MM1S myeloma cells – cell-based, resazurin fluorescence, basal, 24 h, PK04 Diversity Set, profiling panel (AID 1174).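 Note: MM1S multiple myeloma cell line; test concentration not given here.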 The note with it: higher = more signal, called active from +8 up or from −8 down.
The target in assay [4] is Dihydroorotate dehydrogenase (quinone), mitochondrial (Plasmodium falciparum (isolate 3D7)) (UniProt Q08210). Put plainly: inhibition of P. falciparum DHODH – biochemical, C-terminal His tag, absorbance 600 nm, primary screen (AID 1175).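 Note: recombinant parasite enzyme with a five histidine tag at its C terminus; test concentration not given here.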 The settings on record: PfDHODH enzyme, DCIP absorbance 600 nm; higher = more signal, called active from +8 up or from −8 down.
Chain of Dihydroorotate dehydrogenase (quinone), mitochondrial (Plasmodium falciparum (isolate 3D7)) (Q08210 whole entry, looked up): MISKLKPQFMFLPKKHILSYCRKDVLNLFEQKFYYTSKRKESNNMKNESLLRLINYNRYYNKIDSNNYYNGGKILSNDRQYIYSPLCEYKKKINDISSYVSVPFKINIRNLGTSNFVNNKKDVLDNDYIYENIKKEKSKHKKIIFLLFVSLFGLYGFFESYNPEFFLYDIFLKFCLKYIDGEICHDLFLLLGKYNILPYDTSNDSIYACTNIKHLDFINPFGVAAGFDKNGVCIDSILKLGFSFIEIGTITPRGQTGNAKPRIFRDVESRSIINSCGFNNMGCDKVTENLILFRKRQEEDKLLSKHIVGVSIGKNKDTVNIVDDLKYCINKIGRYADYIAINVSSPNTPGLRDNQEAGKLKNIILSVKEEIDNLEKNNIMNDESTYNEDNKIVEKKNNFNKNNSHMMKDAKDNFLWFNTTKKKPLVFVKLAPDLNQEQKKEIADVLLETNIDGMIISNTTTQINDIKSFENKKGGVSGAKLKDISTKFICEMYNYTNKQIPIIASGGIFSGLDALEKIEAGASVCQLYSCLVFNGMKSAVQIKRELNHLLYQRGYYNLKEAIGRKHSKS
Assay [5] is described as follows: inhibition of PAO1 biofilm formation – strain PAO1, LB-PBS medium, absorbance 600 nm, primary screen (AID 1176). Note: test concentration not given here. The settings on record: P. aeruginosa PAO1 growth/biofilm, A600, 12 h; higher = more signal.
Assay [6] is described as follows: growth modulation of vineyard yeast isolate – strain RM11-1a, OD600, basal, 24 h, primary screen (AID 1177).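 Note: cultures grown under basal conditions with no added stressor; test concentration not given here.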 The note with it: S. cerevisiae RM11-1a growth, OD600, 24 h; higher = more signal, called active from +8 up or from −8 down.
Assay [7] is described as follows: growth of efflux-deficient E. coli DRC39 – strain DRC39, OD650, 24 h, E. coli filamentation inducers, primary screen (AID 1178).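 Note: growth measured as culture turbidity by optical density at 650 nm; test concentration not given here.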 The settings on record: E. coli DRC39 acrAB, higher = more signal, called active from +8 up or from −8 down.
A short description of assay [8]: growth of efflux-deficient E. coli DRC39 – strain DRC39, OD650, 48 h, E. coli filamentation inducers, primary screen (AID 1179).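 Note: screen aims at cell division blockers that make cells filament.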 The note with it: E. coli DRC39 delta-acrAB growth, higher = more signal, called active from +8 up or from −8 down.
Assay [9] can be described thus: viability profiling in RPMI8226 myeloma cells – cell-based, resazurin fluorescence, basal, 24 h, PK04 Diversity Set, profiling panel (AID 1180).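 Note: RPMI8826 multiple myeloma cell line at 5000 cells per well; test concentration not given here.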 The settings on record: higher = more signal.
Assay [10] addresses E3 ubiquitin-protein ligase XIAP (Homo sapiens) (UniProt P98170). Put plainly: small molecules binding XIAP protein – biophysical, small-molecule microarray, fluorescence 635 nm, primary screen (AID 1181).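 Note: score merges 667 nm emission and signal to noise over triplicate slides.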 The settings on record: higher = more signal.

Chain of E3 ubiquitin-protein ligase XIAP (Homo sapiens) (P98170 whole entry, looked up): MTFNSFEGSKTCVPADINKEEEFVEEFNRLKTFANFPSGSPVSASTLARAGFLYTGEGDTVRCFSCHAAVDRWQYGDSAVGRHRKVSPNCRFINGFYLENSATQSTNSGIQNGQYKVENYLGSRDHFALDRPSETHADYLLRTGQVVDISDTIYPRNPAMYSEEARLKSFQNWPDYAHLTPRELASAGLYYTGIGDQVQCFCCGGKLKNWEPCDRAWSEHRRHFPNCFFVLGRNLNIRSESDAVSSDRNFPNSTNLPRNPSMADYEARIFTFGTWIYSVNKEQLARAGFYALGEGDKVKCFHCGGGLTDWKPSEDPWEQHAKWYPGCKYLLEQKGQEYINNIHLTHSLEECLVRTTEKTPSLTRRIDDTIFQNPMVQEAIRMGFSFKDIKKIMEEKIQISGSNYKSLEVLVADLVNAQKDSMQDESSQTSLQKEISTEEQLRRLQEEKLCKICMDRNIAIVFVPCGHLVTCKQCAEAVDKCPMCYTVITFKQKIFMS

With `Cc1ccc(S[C@]2(C(=O)NCCCN(C)C)CC(=O)N(Cc3cc(C(F)(F)F)cc(C(F)(F)F)c3)[C@@H]2c2ccc(CO)cc2I)cc1`, the z-score in assay [1] is -0.274; in [2], -4.35 (inactive); in assay [3] it was -3.04 (inactive); in assay [5] it was 0.323 (inactive); in assay [6] it was -0.514 (inactive); in assay [7], 0.392 (inactive). Besides, the z-score in [8] was 0.786 (inactive); in assay [9], -2.62. For the same compound, the results for the composite z-score in assay [4] and in [10] were -0.0868 (inactive) and -0.0795, respectively.

For `O=C1O[C@H](c2ccccc2)[C@H](c2ccccc2)N2[C@H]1[C@@H](C(=O)N1CCCCCCC1)[C@]1(C(=O)Nc3ccc(C#CC4=CCCCC4)cc31)[C@H]2c1ccc(OCCO)cc1`, the z-score in assay [1] was -0.881; in assay [2] it was 0.362 (inactive); in [3], 0.241 (inactive); in assay [5], 2.25 (inactive); in assay [6] it was 0.6 (inactive); in [7] it was 0.825 (inactive). Further, the z-score in assay [8] was 0.286 (inactive); in [9] it was 0.326. The composite z-score is -0.585 (inactive) in assay [4] and 1.08 in [10].

In the case of `COCCOC(=O)N1C(=O)[C@@]2(c3cc(C#CCC(C(=O)OC)C(=O)OC)ccc31)[C@H](c1ccccc1OCCO)N1[C@H](c3ccccc3)[C@H](c3ccccc3)OC(=O)[C@H]1[C@@H]2C(=O)NC[C@H](O)c1ccccc1`, the z-score in [1] was -0.326; in assay [2], 1.67 (inactive); in [3], -2.44 (inactive); in assay [5], 2.23 (inactive); in assay [6], 2.84 (inactive); in assay [7], 0.675 (inactive). Besides, the z-score is 0.382 (inactive) in assay [8] and -3.62 in [9]. Besides, the composite z-score in [4] was -0.398 (inactive); in assay [10] it was 0.177.

Turning to `COCCOC(=O)N1C(=O)[C@@]2(c3cc(C#CCCO)ccc31)[C@H](C(=O)N1CCCCCCC1)[C@H]1C(=O)O[C@H](c3ccccc3)[C@H](c3ccccc3)N1[C@@H]2c1ccc(OCCO)cc1`, the z-score in [1] was 0.902; in assay [2], 0.849 (inactive); in assay [3], 0.368 (inactive); in assay [5], 1.56 (inactive); in assay [6], 2.32 (inactive); in [7], -0.0574 (inactive). The z-score was 0.215 (inactive) in assay [8] and -2.44 in assay [9]. Also, the figures for the composite z-score in assay [4] and in assay [10] were 0.047 (inactive) and 1.06, respectively.

In the case of `CC1(C)[C@@H]2CC(C(O)C3C=CC4C(=O)N(c5ccccc5)C(=O)C4N3Nc3ccc([N+](=O)[O-])cc3)=C[C@H]1C2` (stereo not given in full), the z-score in [1] was -0.128; in [2], 0.318 (inactive); in assay [3], 0.218 (inactive); in [5], 1.07 (inactive); in [6] it was 0.08 (inactive); in assay [7] it was -0.982 (inactive). Further, the z-score in assay [8] was -0.512 (inactive); in assay [9] it was 0.0954. For the same compound, the results for the composite z-score in assay [4] and in [10] were 0.634 (inactive) and -0.141, respectively.

Turning to `O=C1N[C@@H](Cc2ccccc2)C(=O)N2[C@@H]1C[C@@H](C(=O)O)[C@H]2c1cccc(OCCO)c1`, the z-score in assay [1] is -1.6; in [2], 0.165 (inactive); in assay [3], -0.0089 (inactive); in [5], 0.0499 (inactive); in assay [6], 0.346 (inactive); in assay [7], 0.395 (inactive). Further, the z-score in [8] is 0.993 (inactive); in assay [9], -0.277. In addition, the figures for the composite z-score in [4] and in [10] were -2.58 (inactive) and -0.102, respectively.

For `C=C[C@H](OC)[C@@H](OC(=O)Nc1ccc(OC)cc1)c1ccc(O)c(F)c1`, the z-score in assay [1] is -0.709; in assay [2], -3.76 (inactive); in assay [3] it was -1.78 (inactive); in [5], 1.05 (inactive); in [6] it was 0.974 (inactive); in [7] it was 1.41 (inactive). For the same compound, the z-score in assay [8] is 0.98 (inactive); in assay [9] it was 1.69. In addition, the composite z-score in assay [4] is -1.89 (inactive); in assay [10] it was 0.0623.

As to `COC(=O)[C@H](Cc1ccccc1)N1CC2=C[C@@H](C3CC3)n3c(=O)n(C)c(=O)n3[C@H]2[C@@H]1[C@@H](O)Cc1ccccc1`, the z-score in [1] was -0.0568; in assay [2], -1.18 (inactive); in assay [3], -1.07 (inactive); in assay [5] it was 0.0937 (inactive); in [6] it was -0.143 (inactive); in assay [7], -0.172 (inactive). Also, the z-score was -0.228 (inactive) in assay [8] and 0.358 in assay [9]. For the same compound, the composite z-score in [4] was -0.174 (inactive); in assay [10], -0.142.

Turning to `COc1cc(NN2C(C(O)c3ccco3)C=CC3C(=O)N(c4ccccc4)C(=O)C32)cc(OC)c1OC` (stereo not given), the z-score in assay [1] is -1.41; in assay [2] it was 1.58 (inactive); in assay [3], -1.68 (inactive); in assay [5], 0.711 (inactive); in assay [6] it was 0.178 (inactive); in [7] it was -0.225 (inactive). The results for the z-score in assay [8] and in [9] were -1.32 (inactive) and -1.08, respectively. Besides, the values for the composite z-score in assay [4] and in [10] were -2 (inactive) and -0.081, respectively.

In the case of `COC(=O)C(CC#Cc1ccc2c(c1)[C@]1(C(=O)N2)[C@H](c2ccc(OCCO)cc2)N2[C@H](c3ccccc3)[C@H](c3ccccc3)OC(=O)[C@H]2[C@@H]1C(=O)N1CCc2cc(OC)c(OC)cc2C1)C(=O)OC`, the z-score was 0.399 in [1]; 2.53 (inactive) in assay [2]; 0.164 (inactive) in assay [3]; 3.7 (inactive) in assay [5]; 2.97 (inactive) in [6]; 0.242 (inactive) in assay [7]. For the same compound, the z-score is -0.182 (inactive) in [8] and -0.368 in assay [9]. The figures for the composite z-score in [4] and in assay [10] were -4.19 (inactive) and -0.227, respectively.

As to `COc1ccc(/C=C/C=O)cc1`, the z-score in [1] is -0.316; in assay [2], -3.59 (inactive); in assay [3] it was -0.998 (inactive); in assay [5], 0.0061 (inactive); in [6], 0.313 (inactive); in assay [7], 0.154 (inactive). The z-score in [8] is 0.0154 (inactive); in assay [9], -0.495. For the same compound, the composite z-score is -0.291 (inactive) in assay [4] and 0.128 in assay [10].

As for `[N-]=[N+]=Nc1ccccc1[C@H]1OC(c2ccc(OCCCO)cc2)=N[C@@]1(CCS(=O)(=O)c1ccccc1)C(N)=O`, the z-score in [1] was -0.183; in assay [2], -1.06 (inactive); in assay [3], 0.952 (inactive); in assay [5] it was 0.897 (inactive); in assay [6], -0.167 (inactive); in assay [7], 0.981 (inactive). For the same compound, the z-score is -0.319 (inactive) in assay [8] and 0.187 in [9]. Moreover, the figures for the composite z-score in [4] and in assay [10] were 0.22 (inactive) and 0.291, respectively.
